Hits are enriched below; roughly 3.1% of the tested compounds scored in any of these assays.
SIRT5 inh: SIRT5 desuccinylase inhibitors, primary screen, biochemical, fluorescence imaging, single point, set 5; Purified SirT5, succinyl-peptide AMC, trypsin-coupled fluorescence; inhibition, % at 15 µM; 330,000 tested, 1.1% active; in the data active = inhibition above about 15%
Target sequence (Q9NXA8 whole entry, looked up): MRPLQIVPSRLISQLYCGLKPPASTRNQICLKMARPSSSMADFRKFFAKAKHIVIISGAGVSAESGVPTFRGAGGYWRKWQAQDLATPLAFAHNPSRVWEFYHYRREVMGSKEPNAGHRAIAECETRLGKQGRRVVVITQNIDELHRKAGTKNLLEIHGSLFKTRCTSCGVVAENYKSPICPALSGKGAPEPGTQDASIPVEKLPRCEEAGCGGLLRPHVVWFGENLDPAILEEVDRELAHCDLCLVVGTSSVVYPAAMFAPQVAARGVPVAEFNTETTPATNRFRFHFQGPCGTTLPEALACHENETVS
FGF22 binding: binders of human FGF22 protein, primary screen, FGF22 synaptogenesis inhibitor project, biophysical, thermal shift, single point; recombinant FGF22 thermal shift, SYPRO orange fluorescence; percent of sucrose octasulfate shift, DMSO zero; AID 651658, 2012; 340,000 tested, 1.5% active; activity (Tm shift, normalised), % at 9.99 µM; Fibroblast growth factor 22 (Homo sapiens), Q9HCT0;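 active = mean Tm shift, scaled 0 neutral to 100 positive control, at about 1.3% or above, every replicate too, limit read from the data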
Target sequence (Q9HCT0 whole entry, looked up): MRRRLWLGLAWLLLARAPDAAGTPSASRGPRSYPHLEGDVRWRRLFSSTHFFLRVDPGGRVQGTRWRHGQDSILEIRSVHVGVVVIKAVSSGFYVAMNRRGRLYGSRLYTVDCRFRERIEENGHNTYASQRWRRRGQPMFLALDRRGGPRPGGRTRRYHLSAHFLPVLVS
ERAP1 HTS inh: human ERAP1 aminopeptidase inhibitors, primary screen, biochemical, single point, plate reader; Endoplasmic reticulum aminopeptidase 1 (Homo sapiens), Q9NZ08; recombinant ERAP1, Leu-AMC fluorescence, 60 min; inhibition, % at 10.7 µM; 340,000 tested, 0.15% active; AID 652197, 2013;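 active = mean replicate inhibition of at least 30%, or all replicates individually reaching that 30% level; inactive = mean below 30% and not every replicate reaching it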;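 note: 0% = neutral control wells and 100% = L-leucinethiol positive control wells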
CASP6 VEID inh: human caspase-6 inhibitors, primary screen, biochemical, VEID-R110 fluorescence, single point, set 2; P55212; inhibition, % at 12.5 µM; 350,000 tested, 0.53% active; purified caspase-6, Z-VEID-R110 cleavage fluorescence;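 active = mean inhibition across replicates at least about 35%, with every replicate also reaching that limit, limit read from the data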;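 note: 0% = median of neutral control wells and 100% = no fluorescence left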
* marks the source's active call; other numbers are inactive results; x = no result shown; ! = not confirmed by another sample.

SMILES	SIRT5 inh	FGF22 binding	ERAP1 HTS inh	CASP6 VEID inh
COc1ccc(-c2cn3ccccc3n2)cc1	-15	1	x	-1
CCCCCCCCCCCC1N=C(N)NC(CCCO)=C1C(=O)OC (stereo not given)	-1	-1	44*	11
Nc1ccc(OC(=O)Nc2ccc(O)cc2)cc1	-3	0	0	61*
COc1ccc(CN(C)C[C@H]2OCCCC[C@H](C)Oc3ccc(N(C)C)cc3C(=O)N([C@H](C)CO)C[C@H]2C)cc1	22*	-1	0	1
COc1ccc(CCNC(=O)[C@@]2(Sc3ccc(C)cc3)CC(=O)N(C(C)C)[C@@H]2c2ccc(CO)cc2I)cc1	1	1.3*	0	0
C[C@H](CO)N1C[C@H](C)[C@H](CN(C)Cc2ccc3c(c2)OCO3)Oc2ccc(NS(=O)(=O)c3cn(C)cn3)cc2CC1=O	x	0	x	x
O=C(N/N=C/c1ccc[nH]1)c1ccccc1O	1	0	6	60*
CN(C)c1ccc(C(=O)OCC(=O)N2CCOCC2)cc1	2	0	-2	0
Cc1noc(C)c1NC(=O)N[C@@H]1CC[C@H](CC(=O)NCc2ccc(Cl)c(Cl)c2)O[C@@H]1CO	-4	0	2	0
Cc1cc(C)cc(NC(=O)Nc2ccc3c(c2)C(=O)N(C)[C@@H]2CC[C@H](CC(=O)O)O[C@@H]2CO3)c1	x	0	x	x
N#C[C@@H]1[C@@H](c2ccccc2-c2cccc(F)c2)[C@H](CO)N1C(=O)NC1CCCC1	2	x	1	-3
COc1ccc2c(COC(=O)CC3Sc4ccccc4NC3=O)cc(=O)oc2c1 (stereo not given)	-6	44*	-1	0
CCCNC(=O)C[C@H]1C[C@@H]2c3cc(NC(=O)CC4CC4)ccc3O[C@@H]2[C@@H](CO)O1	5	0	2	3
CCc1cnc(N2[C@@H](C#N)[C@H](c3ccc(C#CCC4CCCC4)cc3)[C@@H]2CO)s1	-2	0	-1	-1
O=C(COC(=O)c1ccc(Br)o1)Nc1ncc([N+](=O)[O-])s1	16*	1	8	48*
CCC(=O)N[C@@H]1CC[C@@H](CC(=O)NCC2CC2)O[C@@H]1CO	5	x	0	2
C/C=C/c1cnc2c(c1)C(=O)N([C@@H](C)CO)C[C@@H](C)[C@@H](CN(C)Cc1ccncc1)O2	-9	0	0	0
CC(=O)Nc1ccc(NC(=O)CSc2nnc(NC(=O)c3ccccc3F)s2)cc1	6	1.9*	-35	0
NNc1ccc([N+](=O)[O-])c2[nH][nH]c(=O)c12	12	0	2	94*
COc1ccc(-c2c(-c3ccc(O)cc3O)n[nH]c2C(F)(F)F)cc1	-1	0	x	8
O=C(CN1CCOCC1)N1CC[C@@H]2[C@H]1c1cc(-c3ccc(F)cc3)ccc1N[C@@H]2CO	-9	x	x	x
COc1cccc(/C=C(/C(=O)OCC(=O)NCC2CCCO2)c2ccccc2)c1 (stereo not given)	-2	43*	1	2
O=C(C[C@H]1CC[C@H]2[C@@H](COC[C@@H](O)CN2C(=O)Nc2cccc(Cl)c2)O1)NCC1CCCCC1	-2	0	1	-2
Cc1noc(C)c1NC(=O)Nc1cccc2c1O[C@H](CN(C)Cc1ccc(Oc3ccccc3)cc1)[C@@H](C)CN([C@H](C)CO)C2=O	-4	0	-1	0
C[C@H]1CN([C@@H](C)CO)C(=O)Cc2cc(NS(C)(=O)=O)ccc2O[C@@H]1CN(C)Cc1ccc(C(=O)O)cc1	4	0	-1	0
SMILES	SIRT5 inh	FGF22 binding	ERAP1 HTS inh	CASP6 VEID inh
CC(C)NC(=O)Nc1ccc2c(c1)C(=O)N([C@H](C)CO)C[C@H](C)[C@@H](CN(C)Cc1ccc(Cl)c(Cl)c1)O2	24*	0	3	1
Cn1c(=O)c2c(nc(OCCc3ccccc3)n2C)n(C)c1=O	26*	0	1	2
CCc1ccc(CN(Cc2cccnc2)C(=O)/C=C/c2ccc(OC)cc2)cc1	-1	0	2	98*
Cc1cc(/C=N/N2CCN(C)CC2)c(C)n1-c1ccccc1F	-3	44*	3	-45
C[C@@H]1CCCCO[C@@H](CN(C)Cc2ccccc2)[C@H](C)CN([C@H](C)CO)C(=O)c2cc(NC(=O)c3ccncc3)ccc2O1	-3	0	-1	-2
CN1CCN(C(=O)C2=C[C@@H](C3CC3)C[C@@H](OCCCCO)O2)CC1	0	0	3	-3
CN1C(=O)c2cc(NC(=O)C3CCOCC3)ccc2OC[C@@H]2O[C@@H](CC(=O)O)CC[C@H]21	-2	0	-3	4
CCN(C[C@H]1N[C@@](C)(C(=O)OC)[C@H]2C(=O)N(C)C(=O)[C@@H]12)C(C)=O	x	43*	-2	0
COc1ccc([C@H]2/C=C\CN(C(=O)c3ccc(C)cc3)[C@@H](C)C(=O)N2Cc2ccc(F)cc2)cc1	x	-1	x	0
COc1ccc(S(=O)(=O)N(C)C[C@H]2OCCCC[C@H](C)Oc3ccc(NC(=O)NC(C)C)cc3C(=O)N([C@@H](C)CO)C[C@H]2C)cc1	0	0	-2	0
CC(C)CC#Cc1ccc2c(c1)O[C@@H](CN(C)C(=O)c1cccc(F)c1)[C@H](C)CN([C@H](C)CO)S2(=O)=O	16*	-1	-1	-1
CCC(=O)N1C[C@H](C)[C@H](OC)CN(C)C(=O)c2cc(NC(=O)c3ccc(F)cc3)ccc2OC[C@H]1C	3	0	2	1
COC(=O)COc1ccc(C(c2c(C)[nH][nH]c2=O)c2c(C)[nH][nH]c2=O)cc1	2	0	-1	2
C/C(=N\Nc1ncc(Cl)cc1Cl)c1ccc2c(c1)OCO2	25*	0	-2	-4
Oc1ccc(/C=N/N(c2ccccc2)c2ccccc2)cc1O	0	-1	2	14
COc1ccccc1CNC(=O)C[C@H]1CC[C@H]2[C@H](COc3ccc(NC(=O)Nc4ccc(F)c(F)c4)cc3C(=O)N2C)O1	1	0	-1	-1

Screening data (PubChem BioAssay)
